An excerpt weighted towards active compounds, which were near 6% of everything screened.
D1 agonist – agonists of human D1 dopamine receptor | 360,000 compounds, 1% hits | activation, % at 2 µM | HEK293 T-REx D1 cells, calcium flux, agonist mode | P21728; in the data active = activation above about 30%; note: 0% is about no effect
Target sequence (P21728 whole entry, looked up): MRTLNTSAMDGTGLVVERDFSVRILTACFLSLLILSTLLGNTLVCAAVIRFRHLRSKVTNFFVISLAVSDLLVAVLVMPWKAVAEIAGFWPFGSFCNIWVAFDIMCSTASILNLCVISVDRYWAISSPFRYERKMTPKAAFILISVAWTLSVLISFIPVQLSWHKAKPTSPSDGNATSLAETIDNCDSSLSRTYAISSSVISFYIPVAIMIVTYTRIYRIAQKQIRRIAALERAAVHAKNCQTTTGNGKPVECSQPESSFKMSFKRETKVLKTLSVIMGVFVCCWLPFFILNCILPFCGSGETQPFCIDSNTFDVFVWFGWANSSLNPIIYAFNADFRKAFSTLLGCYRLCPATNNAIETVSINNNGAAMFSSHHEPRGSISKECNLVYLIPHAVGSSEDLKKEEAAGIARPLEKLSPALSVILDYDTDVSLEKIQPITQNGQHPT
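Agonism was scored from calcium flux recorded over 180 s (1 read/s) after pintool compound addition, following a 10-cycle baseline. Cells were inducible force-coupled HEK293 TREx D1, plated overnight at 30 C and loaded with no-wash calcium dye.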
D1 antagonist – blocks dopamine activation of the human D1 receptor. P21728. HEK293 TREx D1 cells, calcium flux, dopamine EC80; active compounds read low. activity change, negative = inhibition, % at 10 µM. 360,000 compounds, 3.2% hits. AID 504652; in the data active = activity change below about -30%; note: % is set by controls: 0 for no effect and ±100 for the full control effect
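Compound effects on dopamine-evoked calcium signalling were measured in tetracycline-induced HEK293 Trex D1 cells. Dopamine at EC80 followed a 180 s compound pre-read, and fluorescence was tracked kinetically for 180 s more.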
D1 potentiator – potentiators of human D1 dopamine receptor | P21728 | HEK293 TREx D1 cells, calcium flux, dopamine EC20 potentiation | potentiation, % at 10 µM | 360,000 compounds, 0.036% hits | AID 504651; in the data active = potentiation above about 30%; note: 0% is about no effect
DRD3 agonist – agonists of human D3 dopamine receptor; 410,000 compounds, 0.58% hits; max activation, %; D3R DiscoveRx beta-arrestin cells, luminescence, 90 min; in the data active = max activation above about 30%; note: 0% is about no effect
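Cells at 1500/well, incubated overnight, then treated with pinned compounds (dopamine as control) for 90 min at 37 degrees C. DiscoveRx reagent added for 30 - 60 minutes at room temperature; luminescence read.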
DRD3 antagonist – blocks the human D3 dopamine receptor; max response, negative = inhibition, %; AID 652054; 360,000 compounds, 2.5% hits; D3R cells, DiscoveRx beta-arrestin luminescence, antagonist mode; active compounds read low; P35462; in the data active = max response below about -50%; inconclusive = no clear call, values can overlap the other calls; note: % is set by controls: 0 for no effect and ±100 for the full control effect
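Cells expressing the human receptor were seeded at 1500 cells/well, incubated overnight at 37 degrees C in 5% CO2, then exposed to library compounds with dopamine controls for 90 minutes at 37 degrees C before luminescent detection.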
The depositor's hits bear a star.

For O=C(NCCc1csc(-c2ccc(C(F)(F)F)cc2)n1)c1ccc(F)c(F)c1 the results were D1 agonist 3, D1 antagonist -9, D1 potentiator -6 and DRD3 agonist -8.
For COc1ccc(Br)cc1CNC(=O)CSc1cc(=O)n(C)c2ccccc12 the results were D1 agonist -2, D1 antagonist -1, D1 potentiator 3 and DRD3 agonist -6.
For O=C(NNS(=O)(=O)c1ccccc1)Nc1ccc(F)cc1 the results were D1 agonist 1, D1 antagonist -36*, D1 potentiator -7, DRD3 agonist 1 and DRD3 antagonist 8.
Screening COC(=O)C1=C(C(=O)c2ccccc2)C(c2ccc(OC)c(OC)c2)Nc2nnnn21 (stereo not drawn) returned D1 agonist 4, D1 antagonist -22, D1 potentiator -6, DRD3 agonist -4 and DRD3 antagonist -75*.
Screening Cc1ccc(NC(=O)C2CCCN(S(=O)(=O)c3ccc4c(c3)oc(=O)n4C)C2)cc1Cl (stereo not drawn) returned D1 agonist 2, D1 antagonist -31*, D1 potentiator -2 and DRD3 agonist 6.
For COc1ccc(N2CCN(C(=O)CSc3nnc(NC(=O)C4CCC4)s3)CC2)cc1 the results were D1 agonist 2, D1 antagonist -32*, D1 potentiator -4, DRD3 agonist -3 and DRD3 antagonist -7.
COc1cc(Cl)c(C)cc1NC(=O)CSc1cc(=O)n(C)c2cc(Cl)ccc12 was read as D1 agonist -1, D1 antagonist -11, D1 potentiator 9 and DRD3 agonist -23.
For Cc1ccc2c(C)c(C(=O)N(C)C(C)c3ccncn3)oc2c1C (stereo not drawn) the results were D1 agonist 2, D1 antagonist 16, D1 potentiator 6, DRD3 agonist 2 and DRD3 antagonist 0.
For O=C(O)c1ccc(Cl)c(NC(=O)C2CCCN2S(=O)(=O)c2cccc3nsnc23)c1 (stereo not drawn) the results were D1 agonist 0, D1 antagonist -40*, D1 potentiator -2, DRD3 agonist -6 and DRD3 antagonist inconclusive.
Screening O=S1(=O)[C@H]2C[C@H](CO)O[C@@]2(CO)CN1Cc1ccc(-c2cccc(Cl)c2)cc1 returned DRD3 agonist 9 and DRD3 antagonist 19.
`O=C(CN1C(=O)C2CC=CCC2C1=O)Nc1nc(-c2ccc(F)cc2)cs1` (stereo not drawn) gave D1 agonist 5, D1 antagonist -46*, D1 potentiator 0, DRD3 agonist 2 and DRD3 antagonist 30.
For COc1cccc(-c2nc(SC(C(C)=O)C(=O)N(C)C)c3c(=O)n(C)c(=O)n(C)c3n2)c1 (stereo not drawn) the results were D1 agonist -2, D1 antagonist 2, D1 potentiator 0 and DRD3 agonist -3.
Cc1ccc(C(C)C)c(OCCNS(C)(=O)=O)c1 was read as D1 agonist 3, D1 antagonist -5, D1 potentiator -5, DRD3 agonist -10 and DRD3 antagonist 7.
`COC1=C(Nc2ccc(OC)cc2)C(=O)c2ccccc2C1=O` gave D1 agonist 3, D1 antagonist -18, D1 potentiator -3, DRD3 agonist 1 and DRD3 antagonist 19.
Screening CC(=O)c1ccc(OC2(C)CCN(Cc3cccn3-c3nccs3)C2)cc1 (stereo not drawn) returned DRD3 agonist 3 and DRD3 antagonist 9.
For Cc1nn(C)c(C(=O)NCc2ccc(Cl)cc2)c1Cl the results were D1 agonist 12, D1 antagonist -63*, D1 potentiator -10, DRD3 agonist 9 and DRD3 antagonist 11.
`CCS(=O)(=O)c1ncc(Cl)c(C(=O)Nc2ccccc2OC)n1` gave D1 agonist 5, D1 antagonist -25, D1 potentiator -2, DRD3 agonist -10 and DRD3 antagonist -64*.
`COc1ccc(CC(N)c2csc(Nc3cccc(OC)n3)n2)cc1` (stereo not drawn) gave DRD3 agonist -13 and DRD3 antagonist -83*.
Screening Cc1ccc(S(=O)(=O)Nc2nc3ccccc3nc2Nc2cccc(S(=O)(=O)N3CCCC3)c2)cc1 returned D1 agonist 7, D1 antagonist -39*, D1 potentiator -8, DRD3 agonist 32* and DRD3 antagonist 46.
`CCCCNC(=O)CSC1=Nc2ccccc2C2=NC(CCC(=O)NCc3ccccc3OC)C(=O)N12` (stereo not drawn) gave D1 agonist 0, D1 antagonist 2, D1 potentiator -2 and DRD3 agonist -7.
Screening c1ccc(CN2CCC(CNc3ncnc4ccccc34)C2)cc1 (stereo not drawn) returned DRD3 agonist -16 and DRD3 antagonist -64*.
CCOc1ccc(CCNC(=O)CCc2nnc3ccc(N4CCOCC4)nn23)cc1OCC was read as D1 agonist 2, D1 antagonist -24, D1 potentiator -5, DRD3 agonist 0 and DRD3 antagonist -2.
For COc1cccc(CNC(=O)CN2C(=O)CCn3nc(-c4cn(C)c5ccccc45)cc32)c1OC the results were D1 agonist -1, D1 antagonist 4, D1 potentiator 2 and DRD3 agonist -4.
For CCOc1ccc(NC(=O)N2CCN(C(=O)c3nsc4ccccc34)CC2)cc1 the results were D1 agonist -1, D1 antagonist 7, D1 potentiator 2 and DRD3 agonist 2.
`Cc1ccc(N(Cc2cccs2)C(=O)C(C)Oc2ccc(Cl)c(C)c2)cc1` (stereo not drawn) gave D1 agonist 12, D1 antagonist 3, D1 potentiator -2 and DRD3 agonist -20.
Cn1c(=O)n(C)c2cc(NS(=O)(=O)c3ccc(F)cc3)c(NCc3ccccc3)cc21 was read as D1 agonist 0, D1 antagonist -7, D1 potentiator 1 and DRD3 agonist 2.
`CCc1ccc(C(=O)c2cn(CC(=O)Nc3ccc(OC)c(Cl)c3)c3nc(C)ccc3c2=O)cc1` gave D1 agonist 3, D1 antagonist 12, D1 potentiator -4 and DRD3 agonist -19.
Cc1nc(NC(=O)c2ccc(Br)s2)sc1C(=O)N(C)C was read as D1 agonist 0, D1 antagonist 5, D1 potentiator -2, DRD3 agonist 3 and DRD3 antagonist -69*.
O=C(COC(=O)CCc1c[nH]c2ccccc12)NC(c1ccccc1)c1ccccc1 was read as D1 agonist 4, D1 antagonist -11, D1 potentiator -1, DRD3 agonist 39* and DRD3 antagonist 5.
Screening Cc1ccc2nc3n(c(=O)c2c1)CCCCC3 returned D1 agonist 1, D1 antagonist 7, D1 potentiator 3, DRD3 agonist 3 and DRD3 antagonist -11.
`COc1ccc(NC(=O)CN(C)S(=O)(=O)c2ccc3nc(C)sc3c2)cc1` gave D1 agonist -1, D1 antagonist -25, D1 potentiator -1 and DRD3 agonist 4.
COc1ccc(OCCCCN(C)Cc2ccccc2)cc1 was read as D1 agonist 3, D1 antagonist 0, D1 potentiator 0, DRD3 agonist -27 and DRD3 antagonist -29.
Screening CN1CCCN(C(=O)c2cc3c(s2)CCCC3)CC1 returned D1 agonist 3, D1 antagonist -9, D1 potentiator -5, DRD3 agonist -21 and DRD3 antagonist -56*.

Assay outcomes as filed in PubChem BioAssay.
